Laboratory results from PubChem BioAssay (NCI).
This is part of a sample that, as a whole, favours compounds with a hit. Of some 79,000 tested, about 15% had one in any assay. Unmarked numbers belong to inactive results. Activity calls are given as the source filed them. No stated cut-off is given here; in the data, active means growth inhibition above about 70%; inactive means the rest.

How the values were obtained:
[1] = NCI Yeast Anticancer Drug Screen. Data for the rad50 strain (AID 155);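 further: 0% = growth of vehicle-only cultures of the same strain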; conditions: S. cerevisiae rad50 strain growth inhibition, stronger effect = higher value
Outline: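 A DNA repair-deficient yeast mutant serves as the test organism; compound-induced growth inhibition is calculated against vehicle-treated cells.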

[2] = NCI Yeast Anticancer Drug Screen. Data for the mec2-1 strain (AID 157); conditions: S. cerevisiae mec2-1 strain, stronger effect = higher value
Outline: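 Growth inhibition is read against vehicle-treated controls after compound exposure of the mec2-1 yeast strain, which is defective in DNA damage repair or cell cycle control.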

[3] = NCI Yeast Anticancer Drug Screen. Data for the sgs1 mgt1 strain (AID 161);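 further: 0% = growth of cultures given vehicle only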; conditions: S. cerevisiae sgs1 mgt1 strain, stronger effect = higher value
Outline: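 Percent growth inhibition was derived by comparing compound-exposed mutant yeast with vehicle-exposed cultures. The strain carries alterations in DNA damage repair.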

[4] = NCI Yeast Anticancer Drug Screen. Data for the cln2 rad14 strain (AID 165);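 further: 0% = growth equal to vehicle treated cultures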; conditions: S. cerevisiae cln2 rad14 strain, stronger effect = higher value
Outline: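 Growth inhibition, relative to vehicle-treated controls, is the read-out. The test organism is a yeast strain with defined genetic alterations, cln2 rad14.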

[5] = NCI Yeast Anticancer Drug Screen. Data for the bub3 strain (AID 167); conditions: S. cerevisiae bub3 mutant strain, stronger effect = higher value
Outline: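 Inhibition values come from growth of compound-treated mutant yeast normalised to vehicle-treated controls.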

[6] = NCI Yeast Anticancer Drug Screen. Data for the mlh1 rad18 strain (AID 175); conditions: S. cerevisiae mlh1 rad18 strain growth inhibition, stronger effect = higher value
Outline: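 Cells of a genetically altered yeast strain, deficient in DNA damage repair, were treated with compound. Their growth was then compared with that of vehicle-treated cultures to give inhibition.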

[7] = at 5.0 µM (retest, dose inferred, filed as 0.5)
[8] = at 50.0 µM (retest, dose inferred, filed as 5.0)

Row | Structure (SMILES) | growth inhibition [1, 7] | growth inhibition [1, 8] | growth inhibition ([1]; at 50.0 µM) | growth inhibition [2, 7] [%] | growth inhibition [2, 8] | growth inhibition ([2]; at 50.0 µM) | growth inhibition [3, 7] [%] | growth inhibition [3, 8] | growth inhibition ([3]; at 50.0 µM) | growth inhibition [4, 7] [%] | growth inhibition [4, 8] | growth inhibition ([4]; at 50.0 µM) | growth inhibition [5, 7] [%] | growth inhibition [5, 8] | growth inhibition ([5]; at 50.0 µM) | growth inhibition [6, 7] | growth inhibition [6, 8] | growth inhibition ([6]; at 50.0 µM)
1 | COC(=O)/C=C1/OC(c2ccccc2)=C(Br)C1=O | 17% | 17% | 89.3% (active) | 11 | 11% | 91.3% (active) | 11 | 11% | 86.5% (active) | -6 | -6% | 88.3% (active) | -2 | -2% | 88.5% (active) | 15% | 15% | 85.3% (active)
2 | COC(=O)c1ccc(SCCC(=O)CCl)cc1 | 23% | 99% (active) | 99.3% (active) | 25 | 99% (active) | 99.2% (active) | 24 | 99% (active) | 99% (active) | 14 | 99% (active) | 98.7% (active) | 38 | 99% (active) | 99.4% (active) | 27% | 99% (active) | 99% (active)
3 | CCCCCCCCCCCCCCCCNC(C)c1ccccc1 (configuration not stated) | 0% | -3% | 98.1% (active) | -1 | 9% | 98.7% (active) | 6 | 4% | 99% (active) | -9 | -4% | 97.5% (active) | -6 | -6% | 99% (active) | -2% | 9% | 98.3% (active)
4 | O=C(CC(O)c1ccccc1)Sc1ccccc1 (configuration not stated) | -1% | 13% | 72% (active) | -2 | 8% | 50% | 1 | 42% | 63.1% | -2 | -7% | -9.2% | -6 | 4% | 80% (active) | -8% | 20% | 74% (active)
5 | C/C(CCC(=O)O)=N/Nc1ccc(C(=O)O)cc1 | 11% | 74% (active) | 66% | 0 | 71% (active) | 5.4% | 1 | 64% | 17.9% | 7 | 91% (active) | 5.85% | 2 | 91% (active) | 31.4% | 5% | 89% (active) | 23.7%
6 | CCC(C)(C)NCCCCCNc1cc(OC)cc2cccnc12 | -2% | 67% | 76.2% (active) | -5 | 0% | 40.2% | 4 | 22% | 56.4% | 0 | 9% | 21.4% | 6 | 36% | 79% (active) | 2% | 16% | 68.8%
7 | COc1ccc(C(=O)C(c2ccc(OC)cc2)C2(O)C(=O)Nc3c(Cl)cc(Cl)cc32)cc1 (configuration not stated) | 37% | 37% | 91% (active) | -20 | -20% | 92.3% (active) | 8 | 8% | 90% (active) | 25 | 25% | 90.9% (active) | -6 | -6% | 90.7% (active) | -18% | -18% | 90.7% (active)
8 | O=C(O)CC1c2ccc3ccccc3c2CCC1c1ccccc1 (configuration not stated) | 74% (active) | 99% (active) | 99.6% (active) | 44 | 99% (active) | 99.6% (active) | 68 | 99% (active) | 99.7% (active) | 34 | 99% (active) | 99.5% (active) | 30 | 99% (active) | 99.5% (active) | 78% (active) | 99% (active) | 99.5% (active)
9 | CCN(CC)CCN(C)c1ccc(CO)c2c1C(=O)c1ccccc1S2=O (configuration not stated) | 5% | 74% (active) | 95.8% (active) | -3 | 28% | 60.9% | -5 | 78% (active) | 96.3% (active) | 2 | 23% | 33.5% | 2 | 9% | 82.4% (active) | -1% | 73% (active) | 97.9% (active)
10 | O=C1/C(=C/c2ccccc2)CCC/C1=C\c1ccc(O)c(CN2CCCCC2)c1 | 25% | 42% | -4.05% | 16 | 27% | 1.95% | 26 | 47% | 88.8% (active) | 18 | 12% | 74.9% (active) | 21 | 32% | 82.2% (active) | 25% | 44% | 90.8% (active)
11 | O=C(NNc1ncccn1)c1ccc(C(=O)NNc2ncccn2)cc1 | -2% | 99% (active) | 2.75% | 0 | 100% (active) | 2.1% | -3 | 100% (active) | 41.5% | 7 | 99% (active) | -25.6% | 3 | 99% (active) | -2.6% | 2% | 99% (active) | 21.4%
12 | Cc1ccc(Sc2ccc3ccccc3n2)cc1 | 2% | -34% | 36% | -3 | 46% | 37.5% | 15 | 37% | 50.2% | -18 | -24% | 50.2% | 1 | 30% | 67% | 0% | 18% | 2.25%
13 | CCCCCCCCCCCCOc1c(Cl)cc(Cl)c(Cl)c1Cc1c(O)c(Cl)cc(Cl)c1Cl | 1% | 86% (active) | 97.5% (active) | 0 | 92% (active) | 98.5% (active) | 2 | 72% (active) | 98.3% (active) | -2 | 87% (active) | 97.2% (active) | 0 | 89% (active) | 96.4% (active) | 2% | 87% (active) | 97.7% (active)
14 | Cc1nc(Cl)nc(N)c1[N+](=O)[O-] | 2% | 44% | 53.8% | 8 | 55% | 44.1% | 3 | 30% | 24.8% | -3 | 19% | 10.8% | -6 | 31% | 22.9% | 6% | 41% | 45.1%
15 | COC(=O)CCCCC(=O)N(C(C)C)C(C)C | 4% | -10% | -8.6% | -5 | -1% | -14.4% | -11 | -11% | -19.8% | -2 | 11% | 76.3% (active) | 2 | 4% | -3.5% | 5% | -5% | 19.1%
16 | CCOC(=O)NC(=S)Nc1ccsc1 | 0% | -7% | 15.6% | -4 | -1% | 11.4% | 1 | 0% | 11% | 0 | -13% | 56.8% | -3 | 3% | 24.8% | -7% | 0% | 29.9%
17 | Cc1[nH]nc(C(=O)OC(C)C)c1N=NN(C)C | -65% | 94% (active) | 98.2% (active) | -43 | 98% (active) | 98.7% (active) | -46 | 96% (active) | 96.2% (active) | -69 | 97% (active) | 97.3% (active) | -64 | 95% (active) | 98.3% (active) | -115% | 95% (active) | 98.7% (active)
18 | C=CC1(C)CCC2C(=CCC3C2(C)CC(O)C(O)C3(C)COC2OC(CO)C(O)C(O)C2O)C1 (configuration not stated) | 1% | 99% (active) | 93.1% (active) | -1 | 100% (active) | 94.1% (active) | -1 | 99% (active) | 94.1% (active) | 1 | 99% (active) | 90.5% (active) | 0 | 99% (active) | 93.6% (active) | 0% | 82% (active) | -41.4%
19 | Oc1ccc2c(c1)OCC1c3ccccc3OC21 (configuration not stated) | 24% | 71% (active) | 76.7% (active) | 38 | 78% (active) | 64.3% | 28 | 73% (active) | 66.3% | 23 | 56% | 50.1% | 37 | 89% (active) | 75% (active) | 50% | 88% (active) | 76.7% (active)
